Inconclusive results are not listed. A number with no mark means an inactive call. Calls of active or inactive are those of the source. Calls come from the whole dose curve; as a rule, active = well fitted cell-killing curve with a large enough effect; inconclusive = small, poorly fitted or top-dose-only effect, or effect the other way; inactive = no such curve, though single readings can be large or run the other way.

Test [1] is described as follows: Quantitative High-Throughput drug screen in 47 multiple myeloma cell lines against the NCATS MIPE library collection: SKMM1_PLB cell viability assay (AID 1919863). Note: nearly all actives have a fitted effect of over 35% in size. The following applies: SKMM1 myeloma viability, CellTiter-Glo ATP, 48 h; viability: hits give low values. In a few lines:
(§1)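 500 cells/well; MIPE 4.0 drugs pin-transferred; 48 h, 37C, 5% CO2. CellTiter-Glo, 5 min RT, luminescence. Controls: DMSO 100%, media 0%.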
Background: In ATP-based viability assays light output follows the ATP content of the culture.

The nature of test [2]: Quantitative High-Throughput drug screen in 47 multiple myeloma cell lines against the NCATS MIPE library collection: U266_ATCC cell viability assay (AID 1919864). Note: nearly all actives have a fitted effect of over 35% in size. In outline:
as §1

Test [3] in a line: Quantitative High-Throughput drug screen in 47 multiple myeloma cell lines against the NCATS MIPE library collection: XG6_PLB cell viability assay (AID 1919865). Note: nearly all actives have a fitted effect of over 40% in size. In outline: as §1
A short description of test [4]: Quantitative High-Throughput drug screen in 47 multiple myeloma cell lines against the NCATS MIPE library collection: XG1_PLB cell viability assay (AID 1919866). Note: nearly all actives have a fitted effect of over 35% in size. In outline: as §1
The nature of test [5]: Quantitative High-Throughput drug screen in 47 multiple myeloma cell lines against the NCATS MIPE library collection: PE2_PLB cell viability assay (AID 1919869). Note: nearly all actives have a fitted effect of over 35% in size. In a few lines: as §1
Test [6] in a line: Quantitative High-Throughput drug screen in 47 multiple myeloma cell lines against the NCATS MIPE library collection: PCM6_Riken cell viability assay (AID 1919870). Note: nearly all actives have a fitted effect of over 30% in size. In a few lines:
as §1

Test [7] is described as follows: Quantitative High-Throughput drug screen in 47 multiple myeloma cell lines against the NCATS MIPE library collection: OPM2_DSMZ cell viability assay (AID 1919872). Note: nearly all actives have a fitted effect of over 30% in size. In outline: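 Luminescent ATP measurement with CellTiter-Glo gives viability, scaled between DMSO-only wells (100%) and media-only wells (0%). Cells, 500 per well, faced library compounds for 48 hours at 37C.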

The nature of test [8]: Quantitative High-Throughput drug screen in 47 multiple myeloma cell lines against the NCATS MIPE library collection: UTMC2_PLB cell viability assay (AID 1919868). Note: nearly all actives have a fitted effect of over 55% in size. The following applies: CellTiter-Glo ATP luminescence, 48 h; viability (% of DMSO control): at 45.8 µM (top of the series). In outline: as §1
Test [9] in a line: Quantitative High-Throughput drug screen in 47 multiple myeloma cell lines against the NCATS MIPE library collection: RPMI8226_ATCC cell viability assay (AID 1919871). Note: nearly all actives have a fitted effect of over 30% in size. In outline:
as §1

Test [10] is described as follows: Quantitative High-Throughput drug screen in 47 multiple myeloma cell lines against the NCATS MIPE library collection: VP6_DJ cell viability assay (AID 1919867). Note: nearly all actives have a fitted effect of over 40% in size. In outline:
as §1
Potency is the fitted concentration of half-maximal effect.

As to `O[C@@H](COc1cccc2ncccc12)CN1CCN(C2c3ccccc3[C@@H]3[C@H](c4ccccc42)C3(F)F)CC1` (some centres not stated), the Potency was 23.5 µM (active) in test [1]; 8.33 µM (active) in test [2]; 7.43 µM (active) in test [3]; 7.43 µM (active) in [4]; 16.6 µM (active) in test [5]; 10.5 µM (active) in test [6]. Moreover, in test [7], the Potency result was “inactive”.
`CN1C(=O)C(Cc2c[nH]c3ccccc23)NC1=S` (configuration not stated): the Potency in test [1] was 0.418 µM (active); in test [2], 5.9 µM (active); in test [8], 2.96 µM (active); in [6] it was 3.72 µM (active). In addition, the Potency entry in test [3], in test [4], in test [5], in [9] and in test [7] was “inactive” each time.
As for `Cc1cc(OCCCS(C)(=O)=O)cc(C)c1-c1cccc(COc2ccc3c(c2)OC[C@H]3CC(=O)O)c1`, the Potency in [1] was 14.8 µM (active); in test [3], 23.5 µM (active); in test [4], 16.6 µM (active); in [10], 2.35 µM (active); in test [9] it was 18.7 µM (active). Further, the Potency entry in [2] is “inactive”.
In the case of `COC1CCC(C(=O)c2ccc3nc4c(cc3c2)CCCO4)CC1` (configuration not stated), the Potency in test [1] was 26.4 µM (active); in test [2], 18.7 µM (active); in [3] it was 16.6 µM (active); in test [4], 14.8 µM (active); in test [10], 13.2 µM (active); in test [5], 18.7 µM (active). Besides, the Potency in test [9] is 20.9 µM (active); in test [7], 23.5 µM (active).
By viability is commonly meant a read-out of living cells in per cent, often relative to untreated cells. As to `COc1ccc2c(c1)CC[C@H]1[C@@H]2CC[C@]2(C)[C@@H](NCCCCCCN3C(=O)C=CC3=O)CC[C@H]12`, the viability in [1] was 134%. In addition, the Potency in test [2] was 20.9 µM (active). Besides, the Potency entry in [3], in test [4], in test [10], in [5] and in test [6] was “inactive” throughout.
Turning to `N#CC1(c2cccc(C(=O)Nc3cc(Oc4ccc5nc(NC(=O)C6CC6)sc5n4)ccc3F)c2Cl)CC1`, the Potency in test [1] is 2.96 µM (active); in test [2], 5.26 µM (active); in [10], 5.9 µM (active); in [6], 14.8 µM (active); in [9], 1.05 µM (active).
For the molecule `O=S(=O)(O)c1ccc2cc(N=Nc3cc(S(=O)(=O)O)c4cccnc4c3O)ccc2c1`, the Potency was 18.7 µM (active) in test [1], 13.2 µM (active) in [2], 3.32 µM (active) in [5] and 16.6 µM (active) in [9]. Moreover, the Potency entry in test [7] is “inactive”.
Regarding `CCOc1ccccc1N=Nc1c(C)[nH]n(-c2nc(-c3ccccc3)cs2)c1=O`, the Potency in test [1] was 2.96 µM (active); in [2], 8.33 µM (active); in [4], 1.05 µM (active); in [9] it was 2.35 µM (active). Moreover, in test [7], the Potency result is “inactive”.
Turning to `COC(=O)Nc1ccc(-c2nc(N3CCOCC3)c3cnn(C4CCN(C(=O)OC)CC4)c3n2)cc1`, the Potency in test [1] was 11.8 µM (active); in test [2], 1.32 µM (active); in test [10], 0.148 µM (active); in test [8] it was 0.059 µM (active); in test [5], 0.332 µM (active); in test [9], 0.332 µM (active). Moreover, in test [7], the Potency was 2.35 µM (active).
With `Fc1ccc(CNc2ncnc3ccc(F)cc23)cc1`, the viability in test [1] was 104%. Besides, the Potency in test [2] is 13.2 µM (active); in [3], 14.8 µM (active); in test [10] it was 5.9 µM (active); in test [9], 5.26 µM (active).
Turning to `COc1nccc(-c2c(-c3ccc(F)cc3)ncn2C2CCNCC2)n1`, the results for the Potency in test [1], in test [4] and in test [10] were 9.35 µM (active), 14.8 µM (active) and 1.18 µM (active), respectively. Moreover, the Potency result in [2] is “inactive”.
Consider `N#Cc1c(N(CC(=O)O)CC(=O)O)sc(C(=O)O)c1CC(=O)O`, for which the viability in test [1] was 102%. For the same molecule, the Potency result in test [2] and in test [7] was “inactive” each time. The Potency in test [8] is 23.5 µM (active); in test [5] it was 14.8 µM (active).
As to `CC1=C(C(=O)Nc2cc3cn[nH]c3cc2F)C(c2ccc(C(F)(F)F)cc2)CC(=O)N1` (configuration not stated), in test [1], the viability is 160%. Further, the Potency entry in test [2], in [3], in test [5], in test [9] and in test [7] was “inactive” each time. The figures for the Potency in test [8] and in test [6] were 8.33 µM (active) and 10.5 µM (active), respectively.
As for `CC[C@H](C)n1cc(C)c2c(C(=O)NCc3c(C)cc(C)[nH]c3=O)cc(-c3ccc(N4CCNCC4)nc3)cc21`, the Potency is 20.9 µM (active) in test [1]; 16.6 µM (active) in test [2]; 9.35 µM (active) in test [4]; 11.8 µM (active) in [10]; 23.5 µM (active) in test [5]; 26.4 µM (active) in [9].
Take `O=S(=O)(NCCNCC=Cc1ccc(Br)cc1)c1cccc2cnccc12`: the Potency in test [1] is 18.7 µM (active); in test [2], 20.9 µM (active); in [4], 5.26 µM (active); in test [10] it was 5.26 µM (active); in [8] it was 7.43 µM (active); in [5], 16.6 µM (active). In addition, the Potency in [6] was 16.6 µM (active); in test [9], 20.9 µM (active).
In the case of `COc1nc(C)cnc1NS(=O)(=O)c1cccnc1-c1ccc(-c2nnco2)cc1`, in test [1], the viability was 126%. For the same molecule, the Potency entry in test [2], in test [10], in test [8], in test [5], in [6] and in test [9] was “inactive” in each case. Moreover, the Potency result in [7] is “inactive”.
Regarding `Cc1cc2nc3c(=O)[nH]c(=O)nc-3n(CC(O)C(O)C(O)CO)c2cc1C` (configuration not stated), the Potency in test [1] was 20.9 µM (active). The Potency result in test [2], in test [8] and in test [5] was “inactive” throughout.
As for `CN1CC(=O)N2C(Cc3c([nH]c4ccccc34)[C@H]2c2ccc3c(c2)OCO3)C1=O` (some centres not stated), the viability in [1] was 129%. Moreover, the Potency entry in test [2], in test [4], in [10], in [5] and in test [7] was “inactive” in each case.
Regarding `CN1c2ccccc2C(=O)N2CCc3c([nH]c4ccccc34)C21` (configuration not stated), in [1], the viability is 100%. Further, the Potency in test [2] was 16.6 µM (active); in [3], 14.8 µM (active). Besides, in test [7], the Potency result is “inactive”.
